In the supplement of paper PMC13380429:

Tested on: Vero E6 infected with SARS-CoV-2
Assay: inhibition of SARS-CoV-2 cytopathic effect; higher = more antiviral protection, active = above 15
Conditions: 48 h

Measured: inhibition of SARS-CoV-2 cytopathic effect

c1ccc(CNc2ncnc3[nH]cnc23)cc1 [6-benzylaminopurine]
inactive: 1 nM 0.87% | 8.33 nM 0.37% | 100 nM -1.53% | 833.33 nM -1.37% | 10000 nM -1.09%

Cc1nnc(NS(=O)(=O)c2ccc(N)cc2)s1 [sulfamethizole]
inactive: 1 nM 3.32% | 8.33 nM 0.33% | 100 nM 0.51% | 833.33 nM 1.2% | 10000 nM 3.18%

CCCCCCCCCCCCCCCC(=O)OC(C)C [isopropyl-palmitate]
inactive: 1 nM -1.17% | 8.33 nM -0.59% | 100 nM 0.66% | 833.33 nM 1.48% | 10000 nM -2.42%

CC(C)NCC(O)COc1cccc2[nH]c3ccccc3c12 (stereo not given) [carazolol]
inactive: 1 nM 1.76% | 8.33 nM -2.21% | 100 nM -1.61% | 833.33 nM 0% | 10000 nM -4.08%

CC(C)(C=O)Cc1cc(C(C)(C)C)c(O)c(C(C)(C)C)c1
inactive: 1 nM 3.54% | 8.33 nM 2.95% | 100 nM 2.75% | 833.33 nM 2.01% | 10000 nM 1.01%

CO/N=C(\C(=O)N[C@@H]1C(=O)N2C(C(=O)O)=CCS[C@H]12)c1csc(N)n1 [ceftizoxim]
inactive: 1 nM -1.24% | 8.33 nM -13.2% | 100 nM -0.8% | 833.33 nM 0.85% | 10000 nM 0.82%

CO/N=C(\C(=O)N[C@@H]1C(=O)N2C(C(=O)O)=C(COC(N)=O)CS[C@H]12)c1ccco1
inactive: 1 nM -0.51% | 8.33 nM 1.54% | 100 nM 0.59% | 833.33 nM 0.24% | 10000 nM -0.24%

C=CCNc1c(O)cc2c(O)c1C[C@@H](C)C[C@H](OC)[C@H](O)[C@@H](C)/C=C(\C)[C@H](OC(N)=O)[C@@H](OC)/C=C\C=C(/C)C(=O)N2 [retaspimycin]
inactive: 1 nM 2.45% | 8.33 nM 0.93% | 100 nM 6.54% | 833.33 nM 5.56% | 10000 nM 8.73%

CO/N=C(\C(=O)N[C@@H]1C(=O)N2C(C(=O)[O-])=C(C[n+]3ccn4ncccc43)CS[C@H]12)c1nsc(N)n1 [cefozopran]
inactive: 1 nM -1.88% | 8.33 nM 1.38% | 100 nM -0.43% | 833.33 nM -0.82% | 10000 nM -0.02%

NC(=O)[C@@H](CCC(F)(F)F)N(Cc1ccc(-c2ncon2)cc1F)S(=O)(=O)c1ccc(Cl)cc1 [avagacestat]
inactive: 1 nM 0.74% | 8.33 nM -2.98% | 100 nM -5.03% | 833.33 nM -4.21% | 10000 nM -6.12%

CS(=O)(=O)c1ccc(C2=C(c3ccccc3)C(=O)OC2)cc1 [rofecoxib]
inactive: 1 nM 1.64% | 8.33 nM -0.86% | 100 nM -0.87% | 833.33 nM 0.62% | 10000 nM 1.14%

CCn1cc(-c2ccnc3[nH]c(-c4cccc(CN(C)C)c4)cc23)c(-c2ccc(NC(=O)N(C)C)cc2)n1
inactive: 1 nM 0.02% | 8.33 nM -2.56% | 100 nM -1.67% | 833.33 nM -3.22% | 10000 nM 1.16%

NC[C@H](O)c1ccc(O)c(O)c1 [norepinephrine]
inactive: 1 nM 1.39% | 8.33 nM -0.56% | 100 nM -2.09% | 833.33 nM 0.33% | 10000 nM -1.61%

CC[C@@H]([C@H](C)O)n1ncn(-c2ccc(N3CCN(c4ccc(OC[C@@H]5CO[C@@](Cn6cncn6)(c6ccc(F)cc6F)C5)cc4)CC3)cc2)c1=O [posaconazole]
inactive: 1 nM 0.11% | 8.33 nM 0.51% | 100 nM 0.36% | 833.33 nM 2.23% | 10000 nM -6.91%

Cc1ccc(C(=O)Cn2c3c(sc2=N)CCCC3)cc1 [pifithrin-alpha]
inactive: 1 nM -1.05% | 8.33 nM -0.83% | 100 nM -1.23% | 833.33 nM -1.09% | 10000 nM -2.47%

Nc1ncnc2c1c(COc1cccc(Cl)c1)nn2C1CCOCC1
inactive: 1 nM -1.11% | 8.33 nM -0.68% | 100 nM -0.3% | 833.33 nM -1.57% | 10000 nM -0.4%

N#CC(=C(/N)Sc1ccccc1N)/C(C#N)=C(/N)Sc1ccccc1N
inactive: 1 nM -0.64% | 8.33 nM 0.76% | 100 nM 2.1% | 833.33 nM -3.9% | 10000 nM -8.7%

CC(C)NC(=N)NC(=N)Nc1ccc(Cl)cc1 [proguanil]
inactive: 1 nM -0.7% | 8.33 nM 0.28% | 100 nM -0.95% | 833.33 nM -1.01% | 10000 nM -5.67%
